Measured values taken from PubChem BioAssay (NCATS).
Values without a mark were called inactive. Results filed as inconclusive are left out. A call without a number means that no potency is given here. Activity calls are given as the source filed them. Unless noted, the call rests on the fitted dose curve; in most records, active means well fitted curve in the direction sought with a large enough effect; inconclusive means small, poorly fitted or top-dose-only effect, or another doubt; inactive means no such curve, though single readings can be large; an effect the other way counts as inactive or inconclusive.

Tests used:
[1] = Cell Viability - MRC5 (AID 434; calls by dose curve;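 further: potency means the concentration at half of the fitted maximal effect; cells exposed to compound for 40 hours at 37 °C; potency reflects cytotoxicity seen as loss of intracellular ATP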); conditions: MRC5 lung fibroblast viability, qHTS
How it was run: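 AC50 values come from Hill-equation fits of intracellular ATP loss, measured by CellTiter-Glo luminescence. Normal lung fibroblasts (MRC5) had 40 hr compound treatment at 37 C, normalized between DMSO and 100 uM tamoxifen.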

[2] = Cell Viability - HUV-EC-C (AID 542); conditions: HUV-EC-C endothelial cell viability, qHTS; series mostly up to 92.2 µM;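 further: cells exposed to compound for 40 hours; nearly all actives have a fitted effect of over 35% in size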
How it was run: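 Cells were seeded at 1000 per well and incubated 5 hr at 37 °C before compound addition. After 40 hr at 37 °C, CellTiter-Glo reagent was added for 20 min and luminescence read. AC50 values came from Hill-equation modelling.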

[3] = Cellular Toxicity (caspase-3) HepG2 (AID 654); conditions: HepG2 caspase-3 activation, luminescence; series mostly up to 92.2 µM;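 further: cells exposed to compound for 16 hours before reading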
How it was run: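 Caspase 3/7 activation in HepG2 is measured as rising luminescence after a 16 hr treatment at 37 °C. Values are scaled between DMSO basal and 100 uM tamoxifen, and AC50 is fitted with the Hill equation.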

[4] = Cellular Toxicity (caspase-3) HUV-EC-C (AID 656); conditions: HUV-EC-C cells, caspase-3 activation (apoptosis); series mostly up to 92.2 µM
How it was run: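 HUV-EC-C endothelial cells, 1000/well, were pre-incubated 5 hr at 37°C, then exposed to compounds for 16 hr at 37°C. Caspase-Glo 3/7 luminescence was read after 20 min at room temperature. AC50 came from Hill fits, normalized to DMSO and 100 uM tamoxifen.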

[5] = Cellular Toxicity (caspase-3) SHSY5Y (AID 657); conditions: SH-SY5Y caspase-3 activation; series mostly up to 91.7 µM
How it was run: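 SH-SY5Y human neuroblastoma cells (1500/well) were treated with compounds for 16 h at 37 °C, then Caspase-Glo 3/7 luminescence was read after 1 h at room temperature. Data normalized to DMSO and 10 uM staurosporine; AC50 from Hill fits.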

[6] = Cellular Toxicity (caspase-3) MRC-5 (AID 659); conditions: MRC-5 cells, luminescence, normalized: DMSO 0%, 10 µM staurosporine 100%; series mostly up to 91.7 µM
How it was run: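 Luminescent Caspase-Glo 3/7 read-out (1 h, room temperature) after a 16 h, 37 °C compound exposure of MRC-5 lung fibroblasts at 1500 cells/well. Concentration-response AC50 from Hill equation; 0% DMSO, 100% 10 uM staurosporine.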

[7] = Cellular Toxicity (caspase-3) Mesangial (AID 660); conditions: mesangial cells, normalized: DMSO 0%, 100 µM tamoxifen 100%; series mostly up to 91.7 µM;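 further: combined caspase 3 and 7 activity read by Caspase-Glo luminescence; cells exposed to compound for 16 h before the caspase read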
How it was run: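 Seed cells derived from normal human renal glomeruli, incubate 5 h, add compounds across concentrations and incubate 16 h at 37 °C. Caspase 3/7 activation is then quantified by luciferase light, with AC50 derived by Hill modeling.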

[8] = Cellular Toxicity (caspase-3) SK-N-SH (AID 661); conditions: SK-N-SH caspase-3 activation, qHTS, DMSO as zero, staurosporine as full; series mostly up to 91.7 µM
How it was run: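 Cells were seeded and incubated 5 hr at 37 °C, dosed with compound over a concentration range for 16 hr, then given Caspase-Glo 3/7 reagent for 1 hr at room temperature before luminescence reading.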

[9] = Cellular Toxicity (caspase-3) H-4-II-E (AID 663); conditions: H-4-II-E rat hepatoma; Potency: caspase-3 activation; series mostly up to 92.2 µM
How it was run: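 Caspase 3/7 activation measured by luminescent aminoluciferin substrate cleavage after 16 hr compound treatment of H-4-II-E cells in complete medium. Increase normalized between DMSO (basal) and 100 uM tamoxifen (100%); Hill-equation AC50 from concentration-response.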

[10] = Cellular Toxicity (caspase-3) N2a (AID 665); conditions: N2a cells, luminescence, normalized: DMSO 0%, 10 µM staurosporine 100%; series mostly up to 92.2 µM;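 further: compound exposure lasted 16 h at 37 °C before readout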
How it was run: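 Caspase-3/7 activation, measured as increased luminescence from aminoluciferin release, is quantified in mouse N2a cells exposed to compounds for 16 h. Values are normalized to DMSO and 10 uM staurosporine, with AC50 derived by Hill modelling.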

[11] = Cellular Toxicity (caspase-3) NIH 3T3 (AID 666); conditions: NIH 3T3 caspase-3 activation, apoptosis/toxicity, 0% DMSO, 100% is 100 µM tamoxifen; series mostly up to 92.2 µM
How it was run: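 Cells were plated at 1000 per well and incubated 5 hr at 37°C, then compound was added for 16 hr. Caspase-Glo 3/7 reagent followed for 20 min at room temperature before luminescence was read.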

[12] = Cellular Toxicity (caspase-3) Renal Proximal Tubule (AID 667); conditions: renal proximal tubule cells, primary cells freshly taken from rat; Potency: caspase-3 activation; series mostly up to 91.7 µM;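 further: cells exposed to compound for 16 hours at 37 °C before detection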
How it was run: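 Primary rat proximal tubule cells, 1000/well, 5 h plating at 37 °C, then compound 16 h at 37 °C. Caspase-Glo 3/7 reagent, 1 h RT, luminescence. Normalized to DMSO (basal) and 10 uM staurosporine (100%); Hill-fit AC50.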

[13] = MultiTox-Fluor Cytotoxicity Assay - LYMP1-001 - Dead Cells (AID 946); conditions: LYMP1-001 lymphoblastoid cells, dead-cell protease fluorescence; series mostly up to 92.2 µM; further: potency means the concentration at half of the fitted maximal effect
How it was run: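 In this qHTS, 15 uM tetraoctylammonium bromide defined 100% and DMSO defined basal activity. Lymphoblastoid cells (LYMP1-001, 2500 per well) received compound for 16 hr at 37 C before a fluorogenic dead-cell substrate readout at 485/520 nm.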

[14] = MultiTox-Fluor Cytotoxicity Assay - LYMP1-003 - Dead Cells (AID 961); conditions: LYMP1-003 lymphoblastoid cells, dead-cell protease fluorescence; series mostly up to 92.2 µM; further: nearly all actives have a fitted effect of over 70% in size; further: potency means the concentration at half of the fitted maximal effect
How it was run: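 Acute toxicity is scored as increased dead-cell protease activity in human lymphoblastoid LYMP1-003 cells after 16 h compound exposure in complete culture medium. Activity is normalized to DMSO basal and 15 uM tetraoctylammonium bromide as full response.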

[15] = MultiTox-Fluor Cytotoxicity Assay - LYMP1-003 - Live Cells (AID 962); conditions: LYMP1-003 lymphoblastoid cells, MultiTox-Fluor live-cell protease fluorescence; series mostly up to 92.2 µM;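 further: cytotoxic hits lower the live-cell protease signal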
How it was run: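 Acute cytotoxicity is scored as a drop in live-cell protease activity in human lymphoblastoid LYMP1-003 cells after 16 hr compound exposure at 37 C. AC50 values come from Hill-equation modelling of concentration-response data.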

[16] = Cell Viability - LYMP1-003 - Assay at 24 hr (AID 963); conditions: LYMP1-003 lymphoblastoid cell viability; series mostly up to 92.2 µM
How it was run: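 Cytotoxicity is scored as a concentration-dependent fall in ATP-linked luciferase signal in human lymphoblastoid LYMP1-003 cells treated 24 hr at 37 C in complete culture medium.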

[17] = qHTS Assay for Identification of Small Molecule Inducers of Hypoxia Response (AID 2120; active means well fitted curve in the direction sought with a large enough effect in the signal ratio, with a control signal flat, not every such curve was filed as active; the % refers to the signal ratio); conditions: hypoxia response reporter cells, beta-lactamase ratio readout; series mostly up to 104 µM
How it was run: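 Cell-based qHTS for reporter induction: hypoxia response element controlled beta-lactamase in ME-180 cells. Compounds incubated 17 h at 37 degrees C; activity from blue/green (460/530 nm) ratio, inducers ranked by AC50.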

[18] = target: Peroxisome proliferator-activated receptor alpha (Homo sapiens) (UniProt Q07869); test: qHTS assay for small molecule agonists of the peroxisome proliferator-activated receptor alpha (PPARalpha) signaling pathway (AID 651778); conditions: PathHunter PPARalpha complementation, chemiluminescence, 6 h; max response: active compounds read high
Chain of Peroxisome proliferator-activated receptor alpha (Homo sapiens) (Q07869 whole entry, looked up): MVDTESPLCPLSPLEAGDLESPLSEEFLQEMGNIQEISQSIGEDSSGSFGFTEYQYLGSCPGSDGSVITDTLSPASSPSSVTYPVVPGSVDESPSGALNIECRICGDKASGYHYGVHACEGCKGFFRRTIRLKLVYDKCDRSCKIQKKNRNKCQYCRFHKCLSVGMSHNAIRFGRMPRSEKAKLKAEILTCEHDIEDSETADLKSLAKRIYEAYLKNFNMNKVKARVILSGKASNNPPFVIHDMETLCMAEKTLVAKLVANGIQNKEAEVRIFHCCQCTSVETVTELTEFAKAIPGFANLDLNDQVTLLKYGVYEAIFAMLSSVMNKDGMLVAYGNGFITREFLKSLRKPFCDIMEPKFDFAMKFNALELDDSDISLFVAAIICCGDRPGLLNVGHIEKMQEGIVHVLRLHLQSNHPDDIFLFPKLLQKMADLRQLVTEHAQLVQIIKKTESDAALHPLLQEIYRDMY
How it was run: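 Chemiluminescence from complemented enzyme reported PPARalpha activation in cells after 6 hr of compound treatment at 37 C. The detection reagent was incubated for 60 min at room temperature, and compounds were scored as agonists.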

[19] = qHTS assay for small molecule agonists of the antioxidant response element (ARE) signaling pathway measured by Nrf2-dependant transcriptional activity - cell viability counter screen (AID 720653; active means well fitted curve in the direction sought with a large enough effect in the repeat runs; an effect the other way counts as inactive or inconclusive); conditions: ARE-bla HepG2 viability, CellTiter-Glo ATP luminescence, 16 h; max response: active compounds read low
How it was run: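 Cytotoxicity counter screen: intracellular ATP quantified by CellTiter-Glo luminescence in the same ARE-bla HepG2 plates, after 16 h compound exposure and a 2 h beta-lactamase substrate step.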

[20] = qHTS assay for cell viability of the p53RE-bla HCT-116 cell line (AID 743292); conditions: p53RE-bla HCT-116 viability, ATP luminescence, 16 h; series mostly up to 95 µM; further: nearly all actives have a fitted effect of over 55% in size
How it was run: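 CellSensor p53RE-bla HCT-116 cells (4,000/well) pre-incubated 5 h at 37 C, then exposed to compounds in DMSO for 16 h at 37 C. Viability read as ATP content by CellTiter-Glo luminescence after 30 min at room temperature.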

SMILES	Potency [1]	Potency [2]	Potency [3]	Potency [4]	Potency [5]	outcome [6]	outcome [7]	outcome [8]	Potency [9]	outcome [10]	outcome [11]	Potency [12]	Potency [13]	Potency [14]	Potency [15]	Potency [16]	Potency [17]	max response [18]	max response [19]	Potency [20]
Cc1ccc(C(=O)O)cc1[N+](=O)[O-]	> 92 µM	inactive	inactive	inactive	inactive	inactive	inactive	inactive	inactive	inactive	inactive	inactive	inactive	inactive	inactive	inactive	inactive	-2.73%	-1.34%	inactive
CCCCCCN	> 92 µM	inactive	inactive	inactive	inactive	inactive	inactive	inactive	inactive	inactive	inactive	inactive	inactive	inactive	inactive	inactive	inactive	1.86%	-8.85%	inactive
C/C=C1/C(=O)C[C@H]2[C@@H]3CCC4=CC(=O)CC[C@]4(C)[C@H]3CC[C@]12C	> 92 µM	inactive	inactive	inactive	inactive	inactive	inactive	inactive	inactive	inactive	inactive	inactive	39.8 µM (active)	50.1 µM (active)	inactive		inactive	-2.73%	-1.31%	inactive
c1ccc(COCc2ccccc2)cc1	> 92 µM	inactive	inactive	inactive	inactive	inactive	inactive	inactive	inactive	inactive	inactive	inactive	inactive	inactive	inactive	inactive	inactive	-3.88%	3.34%	inactive
Cc1ccccc1OCC1CO1 (centres undefined)	> 92 µM	inactive	inactive	inactive	inactive	inactive	inactive	inactive	inactive	inactive	inactive	inactive	inactive	inactive	inactive	inactive	inactive	-1.41%	0.854%	inactive
CC(=O)Nc1cccc(C)c1	> 92 µM	inactive	inactive	inactive	inactive	inactive	inactive	inactive	inactive	inactive	inactive	inactive	inactive	inactive	inactive	inactive	inactive	-3.01%	-7.75%	inactive
